SMILES strings stand for the structures. Activity calls are given as the source filed them. How the source made its calls: active means hit-call score of the fitted dose curve at least 0.9, where 1 is the maximum; inactive means score below 0.9.

As a reminder, the AC50 is the concentration at which the activity in the assay is half-maximal.

The test in a line: CCTE_Shafer_MEA_acute_synchrony_index: CCTE's Neural Acute Assay for Synchrony, Shafer Lab (AID 2284027).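 Further: fitted for loss of signal so actives lower synchrony relative to DMSO.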 The method, then:
CCTE_Shafer_MEA_acute assay is conducted using Axion Biosystems 48 well microelectrode array (MEA) plates and Maestro recording system. Each well of the MEA plate contains a grid of 16 microelectrodes embedded in the culture surface. Electrically active cells, such as neurons, can be cultured over the electrodes, and electrical activity in these cells can be recorded extracellularly. The spontaneous firing of neurons is captured from each electrode on a microsecond timescale providing both temporally and spatially precise data. […] The CCTE_Shafer_MEA_acute assay uses primary cultures of rat cortical neurons. As these cultures mature over time, neural networks develop functional activity and form cohesive networks in which electrical activity can be highly coordinated. Baseline 40-minute recordings are made on days post-plating 13 or 15, followed by a secondary 40-minute recording after chemical exposure.CCTE_Shafer_MEA_acute_synchrony_index is a component of the CCTE_Shafer_MEA_acute assay. It measures the synchrony of the neural network as a unitless measure between 0 (low synchrony) to 1 (high synchrony) during a recording in a microelectrode array (MEA) using Axion Biosystems Maestro 768 channel amplifier with the AxIS adaptive spike detector. The recordings before and after chemical treatment are used to calculate a percent change in the synchrony index in each well.Data from the assay component CCTE_Shafer_MEA_acute_synchrony_index was analyzed into 1 assay endpoint. This assay endpoint, CCTE_Shafer_MEA_acute_synchrony_index, was analyzed in the negative analysis fitting direction relative to DMSO as the negative control and baseline of activity. Using a type of functional reporter, gain or loss-of-signal activity can be used to understand electrical activity.
Spontaneous activity in the cortical cultures was recorded using an Axion Biosystems Maestro 768 channel amplifier and Axion Integrated Studios (AxIS) v1.8 (or later) software. The amplifier recorded from all channels simultaneously (gain = 1200 x; sampling rate = 12.5 kHz/channel): raw signals were filtered with a Butterworth band-pass filter (300-5000 Hz), which filters out slower local field potentials leaving only fast potentials, i.e., "spikes", arising from extracellular currents associated with action potentials (Pine 2006; Wheeler and Nam 2011). On-line spike detection of filtered signals was conducted with the AxIS adaptive spike detector, using a threshold of 8x the root mean squared (rms) noise on each channel. Any electrodes with rms noise levels greater than 5 uV were grounded (e.g., no data were recorded). Once grounded, an electrode was grounded for the duration of the experiment. All recordings were conducted at 37 C. Wells were deemed usable if on the day of the exposure >/= 10 electrodes were active (defined as >/= 5 spikes/min). On DIV 13 or 15, a minimum of three wells from one cortical culture preparation were treated with each compound (0.03-40 uM). Prior to recording baseline activity, each mwMEA plate was placed in the Maestro at 37 C and allowed to sit for 20 min while firing rates stabilized. Baseline activity (40 min) was recorded before the addition of each compound. An additional 40 min of spontaneous activity was recorded in the presence of each compound. Changes in network parameters relative to baseline were assessed following compound treatment.
Take `CCCCC(CC)CN1C(=O)C2C3C=CC(C3)C2C1=O` (centres undefined): the AC50 was 4.02 µM (active).
Take `CC(C)CCCCCCc1ccc(O)cc1`: the AC50 was 16 µM (active).
On to `CCNc1nc(N)nc(Cl)n1`, for which the compound was classed as inactive.
On to `CC(C)(c1ccc(O)cc1)c1ccc(O)cc1`, for which the compound was classed as inactive.
On to `O=C(c1ccc(O)cc1O)c1ccc(O)cc1O`, for which the result was inactive.
Take `Oc1ccc(C(c2ccc(O)cc2)C(Cl)(Cl)Cl)cc1`: the AC50 was 34.3 µM (active).
In the case of `CC(C)(C)[C@@H](O)[C@@H](Cc1ccc(Cl)cc1)n1cncn1`, the outcome was inactive.
In the case of `O=C(Nc1ccc([N+](=O)[O-])cc1Cl)c1cc(Cl)ccc1O`, the AC50 was 0.277 µM (active).
Consider `OB(O)O`, for which the compound was classed as inactive.
Regarding `CCCN(CCC)c1c([N+](=O)[O-])cc(C(F)(F)F)c(N)c1[N+](=O)[O-]`, the compound was called inactive.
In the case of `C#CCOC(=O)[C@@H](C)Oc1ccc(Oc2ncc(Cl)cc2F)cc1`, the result was inactive.
On the same count and under the same terms, in the case of `O=C(c1ccccc1)C1CCCCC1` it was “inactive”.
With `C=CCOC(Cn1ccnc1)c1ccc(Cl)cc1Cl` (centres undefined), the AC50 is 8.51 µM (active).
Same read-out and setting: in the case of `Cc1nn(C)c(Oc2ccccc2)c1C=NOCc1ccc(C(=O)OC(C)(C)C)cc1` it was 3.27 µM (active).
`CSC(=O)c1cccc2nnsc12`: the compound was classed as inactive.
For `O=C(O)c1ccccc1`, the compound was called inactive.
Turning to `N#CSCSc1nc2ccccc2s1`, the half-maximal activity concentration (AC50) is 28.6 µM (active).
For the compound `CC1(C)C(C=C(Cl)Cl)C1C(=O)OCc1cccc(Oc2ccccc2)c1` (centres undefined), the AC50 was 34.7 µM (active).
Consider `COC(=O)c1ccccc1C(=O)O`, for which the result was inactive.

The values are drawn from PubChem BioAssay (EPA / NIEHS).
